Activity calls are given as the source filed them. Rule for the calls: active = hit-call score of the fitted dose curve at least 0.9, where 1 is the maximum; inactive = score below 0.9.
What follows are molecules tested against human CK1alpha CK1 Kinase, CSNK1A1 (gene 1452) (UniProt P48729) (assay: ERF_TW_ENZ_hCSNK1A1: Eurofins (ERF) Enzymatic Radiometric [10 uM ATP] Assay for human CK1alpha CK1 Kinase).
Sequence of human CK1alpha CK1 Kinase, CSNK1A1 (gene 1452) (P48729 whole entry, looked up): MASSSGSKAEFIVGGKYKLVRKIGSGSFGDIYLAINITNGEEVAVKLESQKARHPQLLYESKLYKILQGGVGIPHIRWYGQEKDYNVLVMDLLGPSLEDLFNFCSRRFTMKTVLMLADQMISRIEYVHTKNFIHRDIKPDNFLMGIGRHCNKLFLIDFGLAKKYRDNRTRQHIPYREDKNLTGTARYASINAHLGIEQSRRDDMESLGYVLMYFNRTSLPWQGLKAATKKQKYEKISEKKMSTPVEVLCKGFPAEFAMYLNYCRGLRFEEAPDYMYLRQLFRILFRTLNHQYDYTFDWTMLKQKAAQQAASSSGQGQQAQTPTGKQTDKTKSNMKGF
Protocol: ERF_TW_ENZ_hCSNK1A1 is a biochemical, single-readout assay that uses extracted gene-proteins in a cell-free assay. Measurements were taken 0.5 hour after chemical dosing in a 96-well plate. See CK1alpha Human CK1 Kinase Enzymatic Radiometric Assay [10 uM ATP], Panlabs.ERF_TW_ENZ_hCSNK1A1 is an assay component calculated from the ERF_TW_ENZ_hCSNK1A1 assay. It is designed to measure enzyme activity using a type of enzyme reporter as detected by scintillation counting with radiometry technology.Data from the assay component ERF_TW_ENZ_hCSNK1A1 was analyzed at the assay endpoint, ERF_TW_ENZ_hCSNK1A1, in the positive analysis fitting direction relative to DMSO as the negative control and baseline of activity. Using a type of enzyme reporter, loss-of-signal activity can be used to understand changes in enzymatic activity as they relate to gene CSNK1A1. To generalize the intended target to other relatable targets, this assay endpoint is annotated to the kinase intended target family, where the subfamily is serine/threonine kinase.
CK1alpha (h) is incubated for 120 minutes at room temperature, with KRRRALS(p)VASLPGL (SP15) as substrate, and PP1 Analog II. 1NM-PP1 as control inhibitor. Test Sample Requirements: Compound should be supplied in 100%DMSO. We require a stock solution at a concentration of at least 50x higher than the Final Assay Concentration of your cpd. […]
For `O=C(/C=C/c1ccc(O)cc1)CC(=O)/C=C/c1ccc(O)cc1`, the AC50 was 872 nM (active).
